# According to the supplement of paper PMC6555819:
# Tests used:
# Assay in all cases: PBM binding z-score (relative to random genomic background probes); higher = stronger binding; sequences stand for … in GC…GCGATTGACAGCGTAGAATGAAGG
# [1] = test system: FXR:RXRa (NR concentration 270 nM, RXRa partner concentration 90 nM)
# Method in brief: (§1)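 Ligand-free nuclear receptor dimers were bound for 1 h to custom Agilent 4×180K protein-binding microarrays. Detection used antibodies against each partner (one per run). Binding z-scores rest on regression-normalized fluorescence, with random background probes as the reference.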
# [2] = test system: LXRa:RXRa (NR concentration 270 nM, RXRa partner concentration 90 nM)
# Method in brief: as §1
# [3] = test system: LXRa homodimer (NR concentration 270 nM)
# Method in brief: as §1
# [4] = test system: LXRb:RXRa (NR concentration 270 nM, RXRa partner concentration 90 nM)
# Method in brief: as §1
# [5] = test system: LXRb homodimer (NR concentration 270 nM)
# Method in brief: as §1
# [6] = test system: PPARa:RXRa (NR concentration 270 nM, RXRa partner concentration 90 nM)
# Method in brief: as §1
# [7] = test system: PPARg:RXRa (NR concentration 180 nM, RXRa partner concentration 90 nM)
# Method in brief: as §1
# [8] = test system: PPARg:RXRa 270nM:90nM, anti-RXR (NR concentration 270 nM, RXRa partner concentration 90 nM)
# Method in brief: as §1
# [9] = test system: PPARg:RXRa 30nM:10nM, anti-RXR (NR concentration 30 nM, RXRa partner concentration 10 nM)
# Method in brief: as §1
# [10] = test system: PPARg:RXRa 90nM:30nM, anti-RXR (NR concentration 90 nM, RXRa partner concentration 30 nM)
# Method in brief: as §1
# [11] = test system: PPARg:RXRa DBDmut IVT, anti-RXR (DBD mutation: RXRa K156A/R161A, NR concentration 270 nM, RXRa partner concentration 90 nM)
# Method in brief: as §1
# [12] = test system: PPARg:RXRa IVT, anti-PPARg (NR concentration 270 nM, RXRa partner concentration 90 nM)
# Method in brief: as §1
# [13] = test system: PPARg DBDmut:RXRa IVT, anti-PPARg (DBD mutation: PPARg1 K132A/R137A, NR concentration 270 nM, RXRa partner concentration 90 nM)
# Method in brief: as §1
# [14] = test system: PPARg DBDmut IVT, anti-PPARg (DBD mutation: PPARg1 K132A/R137A, NR concentration 270 nM)
# Method in brief: as §1
# [15] = test system: PPARg homodimer (NR concentration 180 nM)
# Method in brief: as §1
# [16] = test system: PXR:RXRa (NR concentration 270 nM, RXRa partner concentration 90 nM)
# Method in brief: as §1
# [17] = test system: PXR homodimer (NR concentration 270 nM)
# Method in brief: as §1
# [18] = test system: RARa:RXR (NR concentration 270 nM, RXRa partner concentration 90 nM)
# Method in brief: as §1
# [19] = test system: RARa homodimer (NR concentration 270 nM)
# Method in brief: as §1
# [20] = test system: RARb:RXRa (NR concentration 270 nM, RXRa partner concentration 90 nM)
# Method in brief: as §1
Sequence,PBM binding z-score [1],PBM binding z-score [2],PBM binding z-score [3],PBM binding z-score [4],PBM binding z-score [5],PBM binding z-score [6],PBM binding z-score [7],PBM binding z-score [8],PBM binding z-score [9],PBM binding z-score [10],PBM binding z-score [11],PBM binding z-score [12],PBM binding z-score [13],PBM binding z-score [14],PBM binding z-score [15],PBM binding z-score [16],PBM binding z-score [17],PBM binding z-score [18],PBM binding z-score [19],PBM binding z-score [20]
CCTACTGGGACATCAGGTCATTGATATCAACGTT,1.42,1.88,2.8,2.06,0.52,2.67,2.46,3.36,1.61,3.06,4.19,4.32,0.344,0.76,1.84,1.82,1.56,2.04,0.755,1.99
TCTTGTAGATCAATAGATGTTAAGAAAGTGCGCT,0.0811,0.309,0.0852,0.0203,-0.00365,-0.0219,0.251,1.64,3.17,2.42,1.57,0.386,0.918,1.19,-0.501,0.533,0.037,0.616,0.125,-0.26
AGAATGAGGTTACCAACGATCAGGGAAACGCTTG,1.58,5.96,-0.334,2.43,-0.375,3.66,2.78,2.43,0.844,1.7,3.37,3.5,0.997,1.46,0.587,0.991,-0.0709,2.01,-0.203,1.83
AGAACGAGGGGACGCTGAGTTGATAGCAGAGTAG,-0.308,-0.353,-0.679,-0.522,-0.449,-0.232,0.607,0.0813,-0.0641,-0.258,1.17,0.723,0.599,0.498,-0.427,-0.245,0.132,-0.589,-0.633,0.334
ATATGTAGTTTAGCTGGGGTCATTCAGACTAGGC,4.14,4.3,2.38,4.58,1.66,4.45,1.66,2.42,0.899,1.87,1.04,1.41,1.71,2.11,1.95,5.98,3.93,5.81,1.36,2.74
GCTATTAGTTGCAAGGGCAACCGAATGATTCTCG,0.225,0.26,-0.0244,0.193,0.0622,0.193,0.483,0.912,0.0952,0.546,0.729,0.0802,-0.249,-0.171,0.499,0.243,0.11,-0.00266,-0.474,1.37
TCTTGTAGATAAAGCAGGTTAAGAAAGCCTGAGT,0.606,0.66,-0.172,0.585,-0.647,1.06,-0.166,1.54,2.82,2.17,1.9,0.689,-0.607,0.523,0.35,0.561,0.376,0.708,0.783,0.2
AGAACGAGGTTATTAAGATCAGGGAATTGCGGTC,1.44,1.34,-0.0763,1.09,-0.115,2.15,1.26,1.68,0.389,0.958,2.38,2.16,0.246,0.0385,0.237,1.04,0.955,1.08,-0.125,1.32
AGAACGAGGGCACGCTGAGTTGATAGTAGAGTAG,0.725,0.439,-0.765,0.35,-0.699,2.1,1.94,1.62,0.448,0.971,4.08,3.89,0.542,0.293,0.125,1.26,0.49,0.759,-0.324,2.57
CTTATTAGTTGACCATAAGGGCAACCGAAGCTCG,0.831,0.356,0.185,0.373,0.837,0.629,0.439,0.266,0.208,0.259,0.601,0.869,1.18,1.03,0.708,0.686,0.516,0.781,1.3,1.72
CCTAACAGGCCAGGGTCACTCAAGCATTTCGCTT,2.05,1.86,-0.195,2.38,-0.349,3.2,0.798,1.41,-0.181,0.356,0.296,0.882,-0.338,-0.618,1.4,2.58,-0.222,3.26,0.384,2.85
GCTTCTAGGTCAGGTTGGTCAGCTAACGGGTACG,1.94,1.19,-0.092,1.17,1.34,2.57,3.16,3.17,0.647,2.22,6.57,5.9,1.46,0.392,1.61,0.562,0.241,1.26,0.169,3.53
TAGCGTAGGTCATTCAGGGGCCAGTATAGAAAGC,4.91,4.31,0.816,3.43,1.24,4.19,1.8,2.55,0.626,1.6,0.864,1.61,0.591,0.134,2.48,3.08,0.138,4.5,0.404,3.99
CGTACAAGGTCAGCAGGTCAGTGAAAGCGACGTG,6.31,4.3,0.745,3.29,-0.00943,5.32,5.54,5.17,1.99,3.64,3.86,4.79,1.35,0.315,3.51,3.82,0.382,5.17,1.11,5.23
CTCGAAACGTCGTGCTCAGGTGAGTATACCAAAC,-0.453,-0.656,-0.383,-0.688,-0.52,-0.553,-0.362,-0.781,-0.655,-0.34,-0.582,-0.171,-0.256,0.311,-0.393,-0.468,-0.608,-0.466,-0.557,-0.265
CCGACTCGGGCATAAGGTTACCATAAGCCAGCCC,0.235,2.34,-0.549,0.615,-1.1,1.14,0.783,1.19,-0.332,0.652,0.661,-0.167,-1.02,-2,0.278,0.0235,-0.204,0.884,-0.315,1.36
TCTAGTTGGTCACGGAGGTCACTCACGACGGGTA,2.52,2.98,1.91,2.84,0.542,3.15,2.52,3.55,3.29,3.24,2.58,3.97,0.646,0.986,2.5,3.9,1.36,3.6,1.05,3.47
ACTATTAGTTGACTTAGGGCTACCGATACGACGC,0.0661,-0.121,-0.0225,-0.352,0.601,-0.131,0.862,-0.0974,0.182,-0.112,-0.203,0.114,1.14,0.816,0.416,-0.151,-0.109,0.146,0.74,0.27
GGAACGAGGGCAAAGTTGGTAGCATCTGTCGACG,1.06,0.577,-0.241,0.306,-0.429,3.14,5,5.51,4.45,5.44,4.05,3.9,0.127,-0.27,0.782,0.589,-0.136,0.765,-0.548,2.31
CCTAGTTTGTCAGGAGGTCACACACCGGATATGA,3.37,3.76,3,3.64,1.48,4.17,2.45,3.15,1.26,2.39,1.14,2.9,1.37,1.6,4.45,4.63,1.7,5.02,2.79,3.46
TCGCCTAGGTCATGCGGGCCAGTATAGTGTCGGC,4.09,2.65,0.228,1.72,-0.926,3.47,1.56,2.12,1.32,1.71,2.3,2.74,-0.0945,-0.593,0.827,1.45,-0.348,2.59,-0.685,3.87
TCTTGTAGATCAACAGTAGGTTAAGAAAGATCGA,0.361,0.659,0.0852,0.659,-0.18,1.13,0.249,1.49,2.78,2.39,2.46,1.72,0.934,0.698,0.243,0.284,-0.303,0.504,0.265,0.132
CTCGAAAGGTCGTGATCAGGTGAGTATACCAAAC,5.37,3.83,0.129,3.24,0.0388,4.89,3.12,3.71,1.2,2.73,0.796,1.71,1.37,0.63,2.1,3.28,-0.0349,4.26,0.477,3.96
TCGAGTAGGTCAGTCGGGGCATTCAGCCAACATA,1.39,1.09,-0.271,1.55,-0.625,2.56,2.27,2.87,1.39,2.2,4.8,4.74,0.141,-0.71,1.14,1.71,0.855,1.47,-0.53,3.03
CAAACTAGCTCACCGGAAGGTCAAAGTCCGCATG,2.99,3.06,3.46,3.43,1.02,3.16,0.628,1.58,0.364,0.774,0.993,1.36,-0.25,0.542,2.25,3.37,1.23,3.64,0.685,3.17
ATCTCTAGGCAACCAAGTTCAGTGAATGCCGAAC,0.291,0.227,0.263,0.113,0.281,0.303,0.114,0.0403,-0.317,0.0136,0.769,0.547,0.416,0.473,-0.0686,1.68,1.43,0.461,-0.516,0.951
ACTATTAGTTGACTTAGGGCAATCGATACGACGC,0.199,0.203,0.0491,0.176,0.464,-0.0585,0.814,0.195,0.373,0.365,0.335,0.292,1.13,0.914,0.761,0.304,0.241,0.866,0.707,0.668
CCTACTGGGCCATAGGTCATTGATTCCAATGCTC,1.76,2.08,1.23,2.39,-0.227,5.16,9.89,8.77,8.56,10.3,3.69,5.78,-0.202,0.625,2,2.1,0.286,2.7,-0.287,2.34
